{"source": "the OligoGym collection", "data": [{"molecular_target": "MMP20", "test": "pooled miR-30 sensor sort-seq; sequence = guide strand", "conditions": "shRNA", "values": [{"sequence": "TTTCACATCATCTTTGGGGAGG", "sensor-assay potency score (higher = more potent)": -0.942}, {"sequence": "TATTTGTGTAATATTTGTCAAG", "sensor-assay potency score (higher = more potent)": -1.1}, {"sequence": "TAATTCTACAGCAGCATCGATT", "sensor-assay potency score (higher = more potent)": -0.811}, {"sequence": "TTAATTCTACAGCAGCATCGAT", "sensor-assay potency score (higher = more potent)": -0.771}, {"sequence": "TTCCTTATCATGGAATTGCTTC", "sensor-assay potency score (higher = more potent)": -0.732}, {"sequence": "TAGTCTTTTTCCATTTTCCTTT", "sensor-assay potency score (higher = more potent)": -0.827}, {"sequence": "TTTCCTTTCGTCGTAGCTGTAG", "sensor-assay potency score (higher = more potent)": -0.397}, {"sequence": "TGTAGCTCCTTAATCTTCCTTA", "sensor-assay potency score (higher = more potent)": -0.0346}, {"sequence": "TTCTTGATCACGTTCATTGTGG", "sensor-assay potency score (higher = more potent)": -0.0903}, {"sequence": "TTTCCTTTTCCTTTCGTCGTAG", "sensor-assay potency score (higher = more potent)": 0.328}, {"sequence": "TTCTACAGCAGCATCGATTTGG", "sensor-assay potency score (higher = more potent)": -0.442}, {"sequence": "TTCTTGTACTTATAAGTTGGGT", "sensor-assay potency score (higher = more potent)": -0.728}]}, {"molecular_target": "MMP27", "test": "pooled miR-30 sensor sort-seq; sequence = guide strand", "conditions": "shRNA", "values": [{"sequence": "TTAATTCAAACTCAACATCCGT", "sensor-assay potency score (higher = more potent)": -0.367}, {"sequence": "TTTGGGAACATCAAGGCTGTTT", "sensor-assay potency score (higher = more potent)": -0.134}, {"sequence": "TAATTCAAACTCAACATCCGTG", "sensor-assay potency score (higher = more potent)": 0.0831}, {"sequence": "TTTCTTGTGGTCTTATCACAGA", "sensor-assay potency score (higher = more potent)": -0.677}, {"sequence": "TTGTGGTCTTATCACAGACGGC", "sensor-assay potency score (higher = more potent)": -1.63}, {"sequence": "TAGGTTTTTCTTGTGGTCTTAT", "sensor-assay potency score (higher = more potent)": -0.201}, {"sequence": "AAGAACATTACTTCTCTGCGGA", "sensor-assay potency score (higher = more potent)": 0.732}, {"sequence": "TAATTTGGGAACATCAAGGCTG", "sensor-assay potency score (higher = more potent)": 0.912}, {"sequence": "TATTCTTTGTCTTAATGTCGTA", "sensor-assay potency score (higher = more potent)": -0.516}, {"sequence": "TAGTTTATTATTCTGTAGGTGA", "sensor-assay potency score (higher = more potent)": -0.199}, {"sequence": "TATTTCAAGAGAGTAGAACTGG", "sensor-assay potency score (higher = more potent)": 0.764}, {"sequence": "ATTCTTTGTCTTAATGTCGTAT", "sensor-assay potency score (higher = more potent)": -0.054}]}, {"molecular_target": "MMS22L", "test": "pooled miR-30 sensor sort-seq; sequence = guide strand", "conditions": "shRNA", "values": [{"sequence": "TTCTTGAACACCATCAATGTAT", "sensor-assay potency score (higher = more potent)": -0.0869}, {"sequence": "TTTTTTAACAACTTTTGCCAGA", "sensor-assay potency score (higher = more potent)": -0.793}, {"sequence": "TTTATCGCAACAGCAAGTCTTC", "sensor-assay potency score (higher = more potent)": -0.217}, {"sequence": "TTTGAGATTGACAACACACGAT", "sensor-assay potency score (higher = more potent)": 0.337}, {"sequence": "TATATTTTAATACTTCACCAAG", "sensor-assay potency score (higher = more potent)": -1.14}, {"sequence": "TTGAGATTGACAACACACGATA", "sensor-assay potency score (higher = more potent)": -0.65}, {"sequence": "TAATCTTGTCAGTTTGACCAAC", "sensor-assay potency score (higher = more potent)": -0.606}, {"sequence": "TTGCTGACAACATAGGTGCAGG", "sensor-assay potency score (higher = more potent)": -1.03}, {"sequence": "TTCTTCTAGAATGACACCCTGA", "sensor-assay potency score (higher = more potent)": 0.182}, {"sequence": "TAATCCACCAACTAAAACCTAA", "sensor-assay potency score (higher = more potent)": -0.962}, {"sequence": "TATCTTGCTACAACTTGAGGGC", "sensor-assay potency score (higher = more potent)": -0.184}, {"sequence": "TTAAGTAGTTTATTCAACCAGT", "sensor-assay potency score (higher = more potent)": -0.299}]}]}
